This note sets out measurements from PubChem BioAssay (NCI).

A short description of assay [1]: NCI Yeast Anticancer Drug Screen. Data for the rad50 strain (AID 155).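 Also: 0% = growth of vehicle-only cultures of the same strain.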 To be noted: S. cerevisiae rad50 strain growth inhibition; at 50.0 µM; stronger effect = higher value. In a few lines:
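Compounds were tested on a yeast strain with an engineered DNA damage repair alteration; the reported value is growth inhibition normalised to vehicle treatment.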

Assay [2] can be described thus: NCI Yeast Anticancer Drug Screen. Data for the mec2-1 strain (AID 157). The settings on record: S. cerevisiae mec2-1 strain, at 50.0 µM, stronger effect = higher value. In short, it runs like this:
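Strain: mec2-1 (DNA repair/cell cycle alteration). Compound exposure, then growth measured; inhibition expressed relative to vehicle.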

A short description of assay [3]: NCI Yeast Anticancer Drug Screen. Data for the sgs1 mgt1 strain (AID 161).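 Also: 0% = growth of cultures given vehicle only.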 The settings on record: S. cerevisiae sgs1 mgt1 strain, at 50.0 µM, stronger effect = higher value. In short, it runs like this: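 Read-out: growth inhibition vs vehicle controls. Cells: mutant yeast strain deficient in DNA damage repair.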
Assay [4] is described as follows: NCI Yeast Anticancer Drug Screen. Data for the cln2 rad14 strain (AID 165).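 Also: 0% = growth equal to vehicle treated cultures.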 The settings on record: S. cerevisiae cln2 rad14 strain, at 50.0 µM, stronger effect = higher value. In a few lines: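 Compounds are applied to the cln2 rad14 yeast strain, and growth is then compared with that of vehicle-treated cultures to give inhibition.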
Assay [5] is described as follows: NCI Yeast Anticancer Drug Screen. Data for the bub3 strain (AID 167). The settings on record: S. cerevisiae bub3 mutant strain, at 50.0 µM, stronger effect = higher value. In a few lines: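 Growth of a checkpoint-deficient yeast mutant is measured after compound exposure. Values represent inhibition relative to vehicle.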
Assay [6] can be described thus: NCI Yeast Anticancer Drug Screen. Data for the mlh1 rad18 strain (AID 175). To be noted: S. cerevisiae mlh1 rad18 strain growth inhibition; at 50.0 µM; stronger effect = higher value. In short, it runs like this: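 Read-out is yeast growth inhibition, calculated against vehicle-only controls. The compound was applied to a strain engineered with DNA damage repair alterations.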

Molecules are shown by their SMILES. This is part of a sample that, as a whole, favours compounds with a hit. Of some 79,000 tested, about 15% had one in any assay. Values without a mark were called inactive. Active and inactive are the calls of the source. Rule as the data show it: active = growth inhibition above about 70%; inactive = the rest.

As for `O=C(CBr)c1c2c(cc3c1CCCC3)CCCC2`, the growth inhibition in assay [1] was 1.75%; in assay [2], -1.35%; in assay [3] it was -2.05%; in assay [4], -4.9%; in assay [5] it was 33%.
The matching figures for `CC(=O)CC(OC(C)=O)C1=CCC2C(CC1C)OC(=O)C2C` (configuration not stated): 45.8%, 9.8%, -22.6%, -0.65% and -36.5%.
On the same counts, the results for `COc1cc([N+](=O)[O-])ccc1C(=O)NC(CCC(=O)O)C(=O)O` (configuration not stated) are -12.6%, -19.9%, 19.1%, -20.4% and 28.6%.
The matching figures for `CCCCCCCCCCCCCCCCc1ccc(CCCC(=O)O)cc1`: -20.8%, -16.2%, -13.3%, 5.45% and -17.3%.
Turning to `O=c1c2ccccc2nnn1O`, the growth inhibition in assay [1] was 12.8%; in assay [2], 0.2%; in assay [3], 4.55%; in assay [4], -23.1%; in assay [5] it was -5.95%.
On the same counts, the results for `OCCN(CCO)c1ccc2c(C(F)(F)F)cc(C(F)(F)F)nc2n1` are 0.45%, -8.25%, 15.8%, 0.7% and 10.6%.
The matching figures for `C[CH2][Ge]([CH2]C)([CH2]C)[O]C(=O)CCC(=O)[O][Ge]([CH2]C)([CH2]C)[CH2]C`: -2.1%, -2.9%, -3.7%, -66.7% and -0.45%.
Regarding `COc1nc2ccccc2nc1OC`, the growth inhibition is -14.1% in assay [1]; -8.75% in assay [2]; -5.5% in assay [3]; -14.8% in assay [4]; 4.45% in assay [5]; 4% in assay [6].
As to `O=C(Nc1c(Oc2ccc(Cl)c(Cl)c2)ccc(Cl)c1S(=O)(=O)O)Nc1c(Oc2ccc(Cl)c(Cl)c2)ccc(Cl)c1S(=O)(=O)O`, the growth inhibition in assay [1] was 22.2%; in assay [2], -3.25%; in assay [3] it was 13.9%; in assay [4], 11.7%; in assay [5], 22.1%.
Consider `C=CCO[Si](C=C)(OCC=C)OCC=C`, for which the growth inhibition was 31.8% in assay [1]; -10.9% in assay [2]; -5.35% in assay [3]; 10.7% in assay [4]; 9.6% in assay [5].
The matching figures for `COc1cc(O)c2c(c1)C(=O)C1=C(C2=O)C(O)C[C@@](C)(O)C1` (some centres not stated): 89.2% (active), 90.2% (active), 92% (active), 75.5% (active) and 91.2% (active).
On the same counts, the results for `Cc1ccc(S(=O)(=O)Nc2cc3c(cc2NC(=O)C(F)(F)F)-c2ccccc2C3)cc1` are 52.8%, -9%, 38.8%, -7.4% and -1.25%.
The matching figures for `COC(=O)c1cc(C(=O)O)c(=O)n2ccccc12`: 23%, 50%, 32.1%, 53.2% and 35.2%.
On to `Cc1c(C(=O)Nc2ccc(Cl)cc2)nc(N)nc1-c1cccc(Cl)c1`, for which the growth inhibition in assay [1] was -18.9%; in assay [2] it was -8.85%; in assay [3], 2.3%; in assay [4], 1.1%; in assay [5], -3.6%.
`O=C1NC(=O)c2ccccc2/C1=C/c1ccc2c(c1)OCO2`: the growth inhibition is -16.6% in assay [1]; -8.25% in assay [2]; -13.3% in assay [3]; -32.5% in assay [4]; -2.6% in assay [5].
As for `CCCCCCc1c(C)nc(N)[nH]c1=O`, the growth inhibition in assay [1] was 7.55%; in assay [2], -3.85%; in assay [3], -13.4%; in assay [4] it was -67.7%; in assay [5], 10%.
As for `NC(=S)N/N=C1\CCCCC1C(O)(C(F)(F)Cl)C(F)(F)Cl` (configuration not stated), the growth inhibition was -26.2% in assay [1]; -33.8% in assay [2]; -19.1% in assay [3]; -8.9% in assay [4]; -11.5% in assay [5]; -25.2% in assay [6].
`OC1CCCCC1[n+]1ccccc1` (configuration not stated): the growth inhibition is -7.8% in assay [1]; -0.6% in assay [2]; -7.45% in assay [3]; -24.1% in assay [4]; -7.35% in assay [5]; -0.55% in assay [6].
As for `O=C(Nc1ccc(Cl)c(Cl)c1)Oc1ccccc1Cl`, the growth inhibition in assay [1] was -15.2%; in assay [2], -29.6%; in assay [3], -4.9%; in assay [4], -36%; in assay [5], -16.4%; in assay [6], -29.9%.
For the molecule `CN1c2ccccc2Sc2cc(/C=C3/SC(=S)NC3=O)ccc21`, the growth inhibition is 1.95% in assay [1]; 4.6% in assay [2]; 3.55% in assay [3]; -19.8% in assay [4]; 38.8% in assay [5]; 0.15% in assay [6].
Consider `C=CC(=O)NC(=O)/C=C/c1cccnc1`, for which the growth inhibition is 17.4% in assay [1]; -8.05% in assay [2]; 1% in assay [3]; -3.25% in assay [4]; 10.7% in assay [5]; 5.5% in assay [6].
Take `COC(=O)[C@@]1(C)/C(=N/NS(=O)(=O)c2ccc(C)cc2)CCC[C@@H]1C`: the growth inhibition in assay [1] is 11.4%; in assay [2], -23%; in assay [3], -7.15%; in assay [4], 3.05%; in assay [5] it was -1.4%; in assay [6], -1.85%.
